{"source": "PubChem BioAssay AID2322", "about": "(Broad Institute, 2010)", "note": "The whole screen tested about 27,000 compounds, of which about 120 (0.44%) were called active. No stated cut-off is given here; in the data, active means inhibition above about 20%; inconclusive means no clear call, values can overlap the other calls; inactive means below that. Only a selection was taken, and actives are over-represented in it overall."}
{"target": "Serine/threonine-protein kinase 33 (Homo sapiens) (UniProt Q9BYT3)", "sequence (Q9BYT3 whole entry, looked up)": "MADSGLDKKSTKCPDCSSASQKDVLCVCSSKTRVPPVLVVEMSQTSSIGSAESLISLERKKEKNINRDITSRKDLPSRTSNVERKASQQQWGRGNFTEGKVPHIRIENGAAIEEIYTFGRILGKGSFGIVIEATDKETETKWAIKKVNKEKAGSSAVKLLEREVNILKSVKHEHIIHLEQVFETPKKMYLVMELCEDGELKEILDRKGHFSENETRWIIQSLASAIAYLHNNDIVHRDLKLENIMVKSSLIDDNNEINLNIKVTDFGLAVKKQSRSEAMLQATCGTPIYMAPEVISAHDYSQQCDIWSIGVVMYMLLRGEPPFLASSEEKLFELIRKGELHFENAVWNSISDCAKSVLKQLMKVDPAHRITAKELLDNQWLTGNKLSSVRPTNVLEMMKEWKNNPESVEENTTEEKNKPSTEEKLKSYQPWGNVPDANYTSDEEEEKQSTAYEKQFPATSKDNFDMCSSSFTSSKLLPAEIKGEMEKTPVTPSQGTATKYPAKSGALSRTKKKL", "assay": "STK33 kinase inhibitors, primary screen, biochemical, luminescence, ADP-Glo, MBP substrate (AID 2322)", "conditions": "at 12.5 µM, stronger effect = higher value"}
{"smiles": "Cc1ccc2oc3c(c(=O)c2c1)C(c1ccc([N+](=O)[O-])cc1)N(CCCN1CCOCC1)C3=O", "note": "(stereo not drawn)", "inhibition": "-0.738% (inactive)"}
{"smiles": "CCc1ccccc1NC(=O)COc1cc(O)c2c(=O)cc(-c3ccccc3)oc2c1", "inhibition": "6.95% (inactive)"}
{"smiles": "C[C@H](CO)N1C[C@H](C)[C@H](CN(C)S(=O)(=O)c2ccc(Cl)cc2)Oc2ccc(NC(=O)C3CCCCC3)cc2C1=O", "inhibition": "5.34% (inactive)"}
{"smiles": "CCC(O)c1ccc2c(=O)c(-c3ccccc3F)coc2c1", "note": "(stereo not drawn)", "inhibition": "1.14% (inactive)"}
{"smiles": "Cc1ccnc(NC(c2cccc(Br)c2)c2ccc3ccc(C)nc3c2O)c1", "note": "(stereo not drawn)", "inhibition": "-1.5% (inactive)"}
{"smiles": "Cc1ccc(NC(=O)CSc2nc3ccccc3s2)cc1[N+](=O)[O-]", "inhibition": "1.36% (inactive)"}
{"smiles": "COc1ccc(-c2nnc(SCC(=O)O)n2-c2ccccc2)cc1OC", "inhibition": "0.684% (inactive)"}
{"smiles": "C=CCn1c(SCc2nc3ccccc3[nH]2)nnc1-c1cccc(C)c1", "inhibition": "-1.59% (inactive)"}
{"smiles": "Cc1ccc(N(CC(=O)Nc2ccccc2Sc2ccccc2)S(C)(=O)=O)c(C)c1", "inhibition": "-1.72% (inactive)"}
{"smiles": "Cc1ccccc1OCC(=O)Nc1cc(-c2nc3ccccc3s2)c(Cl)cc1Cl", "inhibition": "-0.293% (inactive)"}
{"smiles": "CN(CC(=O)Nc1ccccc1C#N)S(=O)(=O)c1ccc2ccccc2c1", "inhibition": "1.4% (inactive)"}
{"smiles": "O=[N+]([O-])c1cccc(NC(=S)Nc2nn(Cc3ccc(Cl)cc3Cl)cc2Cl)c1", "inhibition": "1% (inactive)"}
{"smiles": "C(=C\\c1nn2c(C3COc4ccccc4O3)nnc2s1)/c1ccccc1", "note": "(stereo not drawn)", "inhibition": "-1.1% (inactive)"}
{"smiles": "COc1ccc(NC(=O)CSc2nncc3ccccc23)c([N+](=O)[O-])c1", "inhibition": "-3.11% (inactive)"}
{"smiles": "Cc1ccc(S(=O)(=O)N(C)C[C@@H]2Oc3ccc(NC(=O)Nc4ccc(F)cc4)cc3C(=O)N([C@H](C)CO)C[C@@H]2C)cc1", "inhibition": "-2.65% (inactive)"}
{"smiles": "O=C(c1cc([N+](=O)[O-])ccc1NCc1cccnc1)N1CCOCC1", "inhibition": "0.472% (inactive)"}
{"smiles": "COc1cc(OC)c(C2=NOC(C(=O)Nc3cccnc3)C2)cc1Cl", "note": "(stereo not drawn)", "inhibition": "-2.64% (inactive)"}
{"smiles": "Cc1ccc(NC(=O)CCCN2C(=O)c3ccccc3C2=O)cc1", "inhibition": "0.883% (inactive)"}
{"smiles": "COc1ccc([Si](C)(C)[C@@H]2[C@@H](CCO)O[C@]3(C(=O)N(Cc4cccc(N5CCCCC5=O)c4)c4ccccc43)[C@H]2C)cc1", "inhibition": "2.11% (inactive)"}
{"smiles": "CC(C)S(=O)(=O)NCC1CCN(Cc2cccc(OCCO)c2)CC1", "inhibition": "-4.57% (inactive)"}
{"smiles": "CCn1c(SCC(=O)Nc2cc(Cl)c(Cl)cc2Cl)nnc1-c1cc(Br)ccc1O", "inhibition": "-2.32% (inactive)"}
{"smiles": "C[C@@H]1CN([C@@H](C)CO)C(=O)CCCn2cc(nn2)CO[C@@H]1CN(C)S(=O)(=O)c1ccccc1C#N", "inhibition": "-7.04% (inactive)"}
{"smiles": "CS(=O)(=O)N(CC(=O)Nc1ccc2ccccc2c1)c1cc(Cl)c(Cl)cc1Cl", "inhibition": "0.303% (inactive)"}
{"smiles": "O=C(O)CCCC(=O)Nc1ccc(F)cc1", "inhibition": "-2.71% (inactive)"}
{"smiles": "O=S(=O)(c1ccc(F)cc1)c1nc(-c2ccccc2Cl)oc1NCc1ccco1", "inhibition": "4.44% (inactive)"}
{"smiles": "Cc1ccc(S(=O)(=O)N(C)C[C@H]2Oc3ccc(NC(=O)Nc4cccc5ccccc45)cc3CC(=O)N([C@H](C)CO)C[C@H]2C)cc1", "inhibition": "5.7% (inactive)"}
{"smiles": "COc1ccc(OC)c(NC(=O)Cn2cc(C(=O)C3CC3)c3ccccc32)c1", "inhibition": "-2.72% (inactive)"}
{"smiles": "CC(C)[C@H](CO)Nc1nc(Nc2cc(N)cc(Cl)c2)c2ncn(C(C)C)c2n1", "inhibition": "89.6% (active)"}
{"smiles": "COC(=O)c1c(-c2cccnc2)csc1NC(=O)c1cc(-c2ccc(C)o2)nc2ccccc12", "inhibition": "9.69% (inactive)"}
{"smiles": "C[C@H](CO)N1C[C@H](C)[C@H](CN(C)S(C)(=O)=O)Oc2ncc(C#CCN(C)C)cc2C1=O", "inhibition": "3.31% (inactive)"}
{"smiles": "CC(C)c1ccc(OCC(O)Cn2cnc3ccccc32)cc1", "note": "(stereo not drawn)", "inhibition": "0.565% (inactive)"}
{"smiles": "Nc1cc(N)nc(SCC(=O)c2ccc(Br)cc2)n1", "inhibition": "1.93% (inactive)"}
{"smiles": "O=C(Cn1ccc([N+](=O)[O-])n1)NCc1cccs1", "inhibition": "4.56% (inactive)"}
{"smiles": "CC(C)=CCCC(C)(O)C(O)Cc1cc(C(=O)O)cc(CC=C(C)C)c1O", "note": "(stereo not drawn)", "inhibition": "-4.79% (inactive)"}
{"smiles": "Cc1cc(OCc2nc3ccccc3s2)ccc1NC(=O)c1cccc(F)c1", "inhibition": "0.681% (inactive)"}
{"smiles": "Cc1ccc(-c2ccc(CCC(=O)O)n2-c2ccc(C(N)=O)cc2)cc1", "inhibition": "-3.89% (inactive)"}
{"smiles": "O=[N+]([O-])c1ccccc1-c1ccc(CN2CCN3CCCC3C2C2CCCCC2)o1", "note": "(stereo not drawn)", "inhibition": "-1.45% (inactive)"}
{"smiles": "COc1ccc(C(=O)N(Cc2nc(-c3ccccc3)no2)C(C)C)cc1[N+](=O)[O-]", "inhibition": "-9.54% (inactive)"}
{"smiles": "O=C(CCn1nc(-c2ccc(Cl)cc2)c2ccccc2c1=O)Nc1ccc(Br)cc1", "inhibition": "-3.22% (inactive)"}
{"smiles": "O=c1[nH]nc(-c2ccc(NCc3cccnc3)c([N+](=O)[O-])c2)c2ccccc12", "inhibition": "0.832% (inactive)"}
{"smiles": "O=C(CSc1nnc2c(n1)[nH]c1ccccc12)Nc1cccc(C(F)(F)F)c1", "inhibition": "0.0503% (inactive)"}
{"smiles": "CCOC(=O)CCSc1nnc2c3ccccc3n(C)c2n1", "inhibition": "0.466% (inactive)"}
{"smiles": "COc1ccc(N2C(=O)CC(SCC(=O)Nc3ccccc3F)C2=O)cc1", "note": "(stereo not drawn)", "inhibition": "0.679% (inactive)"}
{"smiles": "Cc1ccc([N+](=O)[O-])cc1NC(=O)CSc1nnc(-c2ccncc2)n1C", "inhibition": "-0.493% (inactive)"}
{"smiles": "Cc1nn(CC(=O)NCc2ccccn2)c(C)c1[N+](=O)[O-]", "inhibition": "-1.47% (inactive)"}
{"smiles": "CC(C)(C)c1ccc(OCC(=O)NCc2ccccn2)c(Br)c1", "inhibition": "-6.11% (inactive)"}
{"smiles": "NCCCC[C@@H]1NC(=O)[C@@H]2C[C@H](C(=O)NCc3ccc(F)cc3)[C@H](c3ccc(O)cc3)N2C1=O", "inhibition": "-1.29% (inactive)"}
{"smiles": "C[C@H]1CN([C@@H](C)CO)C(=O)CCCn2cc(nn2)CO[C@@H]1CN(C)S(=O)(=O)c1ccc(-c2ccccc2)cc1", "inhibition": "-9.48% (inactive)"}
{"smiles": "COC(=O)c1sccc1NC(=O)COc1cc(C)ccc1Cl", "inhibition": "6.51% (inactive)"}
{"smiles": "CN(CC(=O)Nc1ccc(Cl)c(Cl)c1)S(=O)(=O)c1ccc2ccccc2c1", "inhibition": "0.105% (inactive)"}
{"smiles": "Cc1noc(C)c1S(=O)(=O)Nc1ccc2c(c1)CC(=O)N([C@H](C)CO)C[C@@H](C)[C@@H](CN(C)Cc1ccc(C(=O)O)cc1)O2", "inhibition": "0.587% (inactive)"}
{"smiles": "COC(=O)c1ccccc1NC(=O)CSc1n[nH]c(-c2ccncc2)n1", "inhibition": "2.87% (inactive)"}
{"smiles": "COc1cc(/C=C/C(=O)NCCc2ccc(O)cc2)ccc1O", "inhibition": "-4.2% (inactive)"}
{"smiles": "Cc1ccc(NC(=O)COc2ccccc2C)c([N+](=O)[O-])c1", "inhibition": "0.544% (inactive)"}
{"smiles": "COc1ccc(N(C(C)C(=O)Nc2cccc(Br)c2)S(C)(=O)=O)cc1", "note": "(stereo not drawn)", "inhibition": "-0.0651% (inactive)"}
{"smiles": "COc1ccc(NC(=O)CSc2nnc(-c3ccc(Br)cc3)n2C)cc1", "inhibition": "-2.11% (inactive)"}
{"smiles": "Cc1ccc(-c2nnc(SCC(=O)Nc3ccccc3OC(F)F)o2)cc1", "inhibition": "2.8% (inactive)"}
{"smiles": "CCCC(O)C#Cc1cnc2c(c1)C(=O)N([C@H](C)CO)C[C@H](C)[C@H](CN(C)S(=O)(=O)c1ccc(C#N)cc1)O2", "note": "(stereo partly drawn)", "inhibition": "2.14% (inactive)"}
{"smiles": "C[C@H]1CN([C@@H](C)CO)C(=O)c2cc(NC(=O)Cn3cnnn3)ccc2O[C@H]1CN(C)S(C)(=O)=O", "inhibition": "-0.963% (inactive)"}
{"smiles": "O=C(CCn1cnc2ccccc2c1=O)Nc1cccc(C(F)(F)F)c1", "inhibition": "-2.03% (inactive)"}
{"smiles": "COc1cc(/C=C2\\Oc3cc(O)cc(O)c3C2=O)ccc1O", "inhibition": "80.7% (active)"}
{"smiles": "CS(=O)(=O)N(CC(=O)NC1CC1)c1ccc(Cl)c(C(F)(F)F)c1", "inhibition": "-1.46% (inactive)"}
{"smiles": "Cc1ccc2nc(-c3ccc(Cl)c(NC(=O)COc4ccc(Br)cc4)c3)oc2c1", "inhibition": "0.49% (inactive)"}
{"smiles": "O=C(CSc1nc2sc3c(c2c(=O)[nH]1)CCC3)Nc1ccccc1C(F)(F)F", "inhibition": "-3.77% (inactive)"}
{"smiles": "CN1C(=O)C(O)(CC(=O)c2ccco2)c2cc([N+](=O)[O-])ccc21", "note": "(stereo not drawn)", "inhibition": "1.09% (inactive)"}
{"smiles": "COc1ccccc1CC(=O)Nc1ccc(-c2nnc(-c3ccc(C)cc3)o2)cc1", "inhibition": "6.73% (inactive)"}
{"smiles": "COc1ccc(-c2cc(C(F)(F)F)n3nc(C(=O)NCCCN4CCOCC4)cc3n2)cc1OC", "inhibition": "-3.3% (inactive)"}
{"smiles": "COc1cc(Cl)c(C)cc1NC(=O)CSc1nnnn1-c1ccccc1", "inhibition": "-5.72% (inactive)"}
{"smiles": "O=C(CSc1nnc(-c2ccncc2)n1-c1ccccc1)Nc1ccc(OC(F)(F)F)cc1", "inhibition": "1.66% (inactive)"}
{"smiles": "Cc1ccc(S(=O)(=O)N(C)CC(=O)Nc2cccc(F)c2)cc1", "inhibition": "-1.04% (inactive)"}
{"smiles": "COc1cc(OC)c(NC(=O)CSc2nnc(-c3ccncc3)n2-c2ccccc2)cc1Cl", "inhibition": "-1.55% (inactive)"}
{"smiles": "c1ccc(-n2c(SCc3nc4ccccc4s3)nnc2-c2ccncc2)cc1", "inhibition": "1.5% (inactive)"}
{"smiles": "c1ccc(Cn2c3ccccc3c3nnc(SCc4ccc5nonc5c4)nc32)cc1", "inhibition": "2.04% (inactive)"}
{"smiles": "COC(=O)c1ccc(NC(=O)CN(c2ccc(C)c(Cl)c2)S(C)(=O)=O)cc1", "inhibition": "-2.86% (inactive)"}
{"smiles": "C[C@H]1CN([C@@H](C)CO)C(=O)c2cc(NC(=O)Cc3cn(C)c4ccccc34)ccc2O[C@H]1CN(C)CC1CCCCC1", "inhibition": "0.289% (inactive)"}
{"smiles": "CCOc1ccc(NC(=O)CSc2nccc(C)n2)cc1", "inhibition": "-0.939% (inactive)"}
{"smiles": "O=C1c2ccccc2C(=O)N1CCCc1nc2ccccc2c(=O)n1-c1nc2ccccc2s1", "inhibition": "-0.682% (inactive)"}
{"smiles": "CCOc1c(S(=O)(=O)NCc2cccnc2)ccc(Cl)c1Cl", "inhibition": "3.15% (inactive)"}
